These results are taken from PubChem BioAssay (NCI).

Common to all, as to experiment: NCI-60 one-dose screen, 48 h (100 = growth as untreated, 0 = no growth, -100 = all killed)
Details in all cases: 10 µM unless noted

Assay [1] concerns NCI-H23 lung.
Assay [2] has as its system NCI-H322M lung.
Assay [3] has as its system HOP-62 NSCLC.
Assay [4] relates to NCI-H460 lung.
The test system of assay [5] is HOP-92 NSCLC.
Assay [6] concerns NCI-H522 lung.
Assay [7] concerns A549/ATCC NSCLC.
Assay [8] has as its system 786-0 renal.
Assay [9] has as its system COLO 205 colon.
Assay [10] has as its system DU-145 prostate.
In assay [11] the test system is K-562 leukemia.
Assay [12] has as its system MALME-3M melanoma.
Assay [13] deals with MDA-MB-231 breast.
For assay [14], the system named is RXF 393 renal.
In assay [15] the test system is SF-268 CNS.
Assay [16] deals with SF-295 CNS.
In assay [17] the test system is SF-539 CNS.
Assay [18] has as its system UACC-257 melanoma.
The test system of assay [19] is M14 melanoma.
The test system of assay [20] is HCT-15 colon.

The panel holds about 83,000 compounds, 20% with a hit somewhere; the sample as a whole holds those more often.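 48-hour exposure, single concentration, 96-well plates; percent growth endpoint where 0 means no net growth. Active: below 10.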 A number with no mark means an inactive call. Calls of active or inactive are those of the source.

In the case of `CN1C(=O)N(C)C2C1NN=c1s/c(=C\c3ccc(Cl)cc3Cl)c(=O)n12` (stereo not drawn), the growth in assay [1] is 29%; in assay [2], 38.3%; in assay [3], 54.3%; in [4], 3.01% (active); in assay [5], 97.6%; in assay [6], 17.5%. The growth in [7] was 25.1%; in assay [8], 24%; in assay [9], 1.82% (active); in assay [10], 5.98% (active); in assay [11], 7.76% (active); in assay [12], 62.4%. Further, the growth in assay [13] is 30.4%; in [14], 16.2%; in [15] it was 31.6%; in [16], 17.4%; in assay [17] it was 1.09% (active); in assay [18], 75.8%. Also, the growth in [19] is 7.37% (active); in assay [20] it was 15.8%.

As for `CC(C)(C)c1ccc(C2CC(=O)C3=C(C2)Nc2ccccc2N(C(=O)c2ccccc2Cl)C3c2ccc(F)cc2)cc1` (stereo not drawn), the growth in [1] was 3.17% (active); in assay [2], -9.78% (active); in assay [3] it was 25.3%; in assay [4], -0.748% (active); in [5] it was 58.5%; in assay [6], 14.7%. Besides, the growth in assay [7] is -3.2% (active); in [8], 51.8%; in assay [9], -63.5% (active); in assay [10] it was 37%; in assay [11], 10.1%; in [12] it was -85% (active). The growth in assay [13] is 15.7%; in assay [14], -3.26% (active); in assay [15], 10.3%; in [17], 8.74% (active); in assay [18], -34.1% (active); in assay [19] it was 5.11% (active). For the same molecule, the growth in [20] was 19.3%.

For `O=C(CSc1ncccc1C(=O)O)Nc1ccc(Oc2ccccc2)cc1`, the growth was 104% in assay [1]; 99% in [2]; 93.8% in assay [3]; 102% in assay [4]; 102% in [5]; 105% in [6]. Moreover, the growth is 98% in assay [7]; 99.8% in assay [8]; 108% in assay [9]; 110% in assay [10]; 94.4% in assay [11]; 99.3% in assay [12]. In addition, the growth in assay [13] was 124%; in assay [14], 107%; in [15], 105%; in assay [17], 106%; in assay [18], 100%; in assay [19], 98.7%. Besides, in assay [20], the growth is 104%.

With `COc1cc(OC)cc(N2C(=O)N(Cc3ccc(C(C)(C)C)cc3)c3ccccc3S2(=O)=O)c1`, the growth in assay [1] was 82.8%; in assay [2] it was 83.3%; in assay [3] it was 95.2%; in [4] it was 93.9%; in assay [5] it was 56.1%; in [6], 76.9%. For the same molecule, the growth in assay [7] was 93.3%; in assay [8], 73.7%; in assay [9] it was 83.6%; in assay [10], 96.2%; in assay [11], 33.3%; in [12], 64%. Moreover, the growth was 77.4% in assay [13]; 60.2% in [14]; 89% in assay [15]; 87.2% in assay [17]; 105% in assay [18]; 85.2% in assay [19]. Besides, the growth in [20] was 67.9%.

As for `CCN(CC)c1cc(C)c2cc(NC(=O)c3cccc(OC)c3)ccc2n1`, the growth in assay [1] is 85%; in assay [2], 109%; in assay [3], 107%; in [4], 57.1%; in [5], 29.1%; in assay [6] it was 93.4%. The growth in [7] was 80%; in [8], 70%; in assay [9], 89.7%; in [10] it was 92.9%; in assay [11], 13.4%; in [12] it was 82.5%. The growth was 55.5% in assay [13]; 51.3% in assay [14]; 63.2% in assay [15]; 77.3% in [17]; 105% in [18]; 77.3% in [19]. In addition, the growth in [20] is 61.4%.

As to `FC(F)(F)c1cccc(Nc2nc(-c3ccccc3)nc3ncccc23)c1`, the growth in assay [1] was 89.9%; in [2], 87.8%; in assay [3], 84.5%; in [4], 20.9%; in assay [5], -67.3% (active); in assay [6], 72.8%. Besides, the growth was 82.3% in [7]; 68% in assay [8]; -75% (active) in [9]; 75.1% in [10]; -47.1% (active) in assay [11]; -83.1% (active) in assay [12]. The growth in assay [13] was 44%; in assay [14], -13.6% (active); in [15] it was 13.3%; in [17] it was 3.25% (active); in [18], -52.7% (active); in [19] it was -86.6% (active). The growth in assay [20] is 17.6%.

For the molecule `O=C1/C=C/[C@@H](O)[C@@H]2C[C@@H](O)C[C@H]2/C=C/CCCCO1`, the growth in assay [1] is 13%; in assay [2], 33.2%; in assay [3], 23.8%; in assay [4], 7.12% (active); in [5] it was -3.95% (active); in assay [6], 19.4%. Also, the growth in assay [7] was 23.1%; in assay [8] it was 3.17% (active); in assay [9], -49.7% (active); in assay [10], 19.3%; in [11], 13.7%; in [12], 13.8%. Besides, the growth in [13] is -21.2% (active); in assay [15] it was 11.7%; in assay [16], 21.9%; in assay [17], 17.8%; in [18], 9.88% (active); in assay [19] it was 30.2%. The growth in [20] is 19.8%.

In the case of `Clc1ccc(-c2nnc(COc3ccc(C4=NNC(c5ccco5)C4)cc3)o2)cc1` (stereo not drawn), the growth in assay [1] was 61.5%; in assay [2], 36.6%; in assay [3], 105%; in assay [4] it was 82.7%; in [5], 76.8%; in assay [6], 86.7%. Also, the growth in assay [7] was 45.6%; in [8] it was 89.5%; in assay [9] it was 105%; in [10], 94.8%; in assay [11], 80.7%; in [12], 109%. In addition, the growth in assay [13] was 82.7%; in assay [14] it was 91.7%; in assay [15], 93.9%; in [17], 95.6%; in assay [18], 96.1%; in assay [19], 88%. In assay [20], the growth is 58.8%.
